Compound activity deposited in PubChem BioAssay by National Center for Advancing Translational Sciences (NCATS).
Shown are actives, neighbours in structure and some others; about 17% of the full set was active somewhere.
TDP1 cell CPT = growth inhibition of DT40 Tdp1-/-;hTDP1 cells with camptothecin (screen for TDP1 inhibitors); Potency, µM (titrated, usually from 46.2 µM), for the others: at the highest dose activity change, negative = growth inhibition, actives largely listed as inhibitors; AID 686979; 420,000 compounds, 12% hits; chicken DT40 Tdp1-/-;hTDP1 cells + 20 nM CPT, ATP luminescence, 48 h; also: % is scaled to controls: 0 for no effect and ±100 for the full control effect; nearly all actives have a fitted effect of over 55% in size
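Chicken DT40 Tdp1-/- cells complemented with human TDP1, 400 cells/well, exposed to compounds plus 20 nM camptothecin for at least 48 h at 37 C; viability read as ATP content by CellTiter-Glo luminescence.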
ClpP mod = qHTS Assay for Activators of ClpP; 340,000 compounds, 1.9% hits; ATP-dependent Clp protease proteolytic subunit (Bacillus subtilis (strain 168)), P80244; purified B. subtilis ClpP, FRET peptide cleavage, 20 min; Potency, µM (series often up to 57.5 µM), for inactives: at the top dose activity change, negative = active; AID 651965, 2013; active = well fitted falling curve with a large enough effect; inconclusive = small, poorly fitted or top-dose-only effect; inactive = no such curve, though single readings can be large or run the other way; also: the source files actives as falling curves though it sought activators and does not explain the sign; nearly all actives have a fitted effect of over 65% in size
Target sequence (P80244 whole entry, looked up): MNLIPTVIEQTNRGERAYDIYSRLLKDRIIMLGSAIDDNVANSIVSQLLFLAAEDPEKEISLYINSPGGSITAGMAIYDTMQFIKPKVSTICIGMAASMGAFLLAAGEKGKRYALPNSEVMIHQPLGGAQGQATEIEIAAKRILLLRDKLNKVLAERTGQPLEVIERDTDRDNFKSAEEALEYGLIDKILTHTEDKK
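Buffer: 100 mM Tris/HCl pH8, 100 mM KCl, 0.05% low protease BSA, 2.5% glycerol, 0.01% Tween-20. ClpP 10 microg/mL final; 20 min RT; delta FRET normalized to ADEP and DMSO controls.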
TDP1 cell noCPT = qHTS for Inhibitors of human tyrosyl-DNA phosphodiesterase 1 (TDP1): qHTS in cells in absence of CPT. Potency, µM (titrated, usually from 46.2 µM), for the others: top-dose activity change, negative = growth inhibition, most hits filed as inhibitors. DT40 Tdp1-/- hTDP1 cells, no CPT, ATP luminescence, 48 h. 420,000 compounds, 15% hits; also: % is scaled to controls: 0 for no effect and ±100 for the full control effect; nearly all actives have a fitted effect of over 55% in size
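Camptothecin absent (DMSO only). Human TDP1-complemented DT40 knockout cells, 400 cells/well, 37 °C for minimum 48 hr; ATP measured via CellTiter-Glo, 30 min dark incubation, luminescence.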
TDP1 block = blocks human tyrosyl-DNA phosphodiesterase 1 | recombinant TDP1, AlphaScreen DNA substrate cleavage | 350,000 compounds, 0.28% hits | Potency, µM (top dose mostly 130 µM), for the others: at the top dose activity change, negative = inhibition, most hits filed as inhibitors | Q9NUW8 | AID 485290; also: % is scaled to controls: 0 for no effect and ±100 for the full control effect; nearly all actives have a fitted effect of over 40% in size
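Tdp1 1 nM final; 15 min RT w/ cpd; substrate 15 nM, 5 min; beads 10 ug/ml, 10 min; AlphaScreen read. Neg ctrl: no enzyme.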
Numbers without * were called inactive; ? = inconclusive; . = no result given; [ ] = another dose, or the depositor's remark. Unless noted, calls follow the shape of the dose curve; as a rule, active = well fitted curve in the direction sought with a large enough effect; inconclusive = small, poorly fitted or top-dose-only effect, or another doubt; inactive = no such curve, though single readings can be large; an effect the other way counts as inactive or inconclusive. Potency is read from the fitted curve at half-maximal effect.

SMILES	TDP1 cell CPT	ClpP mod	TDP1 cell noCPT	TDP1 block
COc1cc(C(=O)NC2CCN(C)CC2)ccc1Nc1ncc2c(n1)N(CCc1ccccc1)CCC(=O)N2C	23µM*	-18%	15µM*	.
Cc1cc(C)c(OCC(=O)N(Cc2ccc(N(C)C)cc2)CC2CCCO2)c(C)c1 (stereo unspecified)	16µM*	1%	10µM*	9%
CN(c1ccc(-c2csc(NC(=O)CCCc3nc4ccccc4c(=O)[nH]3)n2)cc1)S(C)(=O)=O	21µM*	-14%	8.2µM*	.
Nc1c(C(=O)NC2CCCC2)c2nc3ccccc3nc2n1N	?	-2%	23µM*	1%
CCOC(=O)c1cc(-c2ccc(F)cc2)n(CCC(=O)Nc2ccccc2OC)c1C	?	-4%	21µM*	8%
COc1ccc(-c2csc(N3CCN(c4cc5c(cc4Cl)nc(-c4ccncc4)n5CCOCCO)CC3)n2)cc1	12µM*	-4%	?	.
Nc1nc2ccccc2n1/N=C/c1ccc([N+](=O)[O-])s1	2.1µM*	-1%	2.9µM*	.
CCn1c(SC)nc2c([nH]c3ccccc32)c1=O	-22%	-14%	4%	1%
CC(=O)NC(=S)Nc1ccc(NC(=O)COc2ccc(C(C)C)cc2)cc1	-4%	.	-22%	1%
COc1ccc(NS(=O)(=O)c2ccc(NC(=O)c3ccc(CN4CCOCC4)cc3)cc2)cc1	18µM*	.	23µM*	11%
Cc1ccc(C(C(=O)Nc2ccc3c(c2)OCO3)N(C)C(=O)/C=C\c2ccc3c(c2)OCO3)cc1 (stereo unspecified)	?	0%	?	3%
CN(C(=O)c1cccc(NC(=O)Cc2cccc(NC(=O)C3CCCN(C(=O)C4CCC4)C3)c2)c1)C1CCC1 (stereo unspecified)	?	0%	23µM*	.
COc1cc(C2=NOC(C(=O)NCc3cccs3)C2)cc(OC)c1OC (stereo unspecified)	2.3µM*	-3%	1.6µM*	3%
Cc1ccc(NC(=O)COC(=O)c2ccccc2F)cc1S(=O)(=O)N1CCCCC1	4%	2%	1%	0%
Oc1ccccc1Nc1nc(NCc2ccco2)c2ccccc2n1	16µM*	2%	21µM*	11%
CC(=O)NS(=O)(=O)c1ccc(NC(=O)c2ccc(S(=O)(=O)N3CCCC3)cc2)cc1	-1%	1%	-3%	-1%[56.1 µM]
Cc1cc(C)c(C(=O)N2CCCC(N3CCN(c4ccc(F)cc4)CC3)C2)o1 (stereo unspecified)	?	2%	16µM*	11%
CC(C)(C)c1ccc(NC(=O)c2cc(C3CCCN(C(=O)CCc4ccccc4)C3)on2)cc1 (stereo unspecified)	8.2µM*	-4%	12µM*	.
CCOC(=O)[C@@H]1[C@H]2COc3ccccc3[C@@H]2N2C(=O)N(c3ccc(C(F)(F)F)cc3)C(=O)[C@]12C	18µM*	0%	?	.
O=C(Nc1ccccc1N1CCCC1)c1ccc([N+](=O)[O-])o1	23µM*	-1%	?	9%
C=CCNC(=S)NNC(=O)COc1ccc(Br)cc1	2%	-5%	-2%	3%
Cc1nc2c(O)c3c(c(O)c2nc1C)C1C=CC3CC1	0.46µM*	1%	0.52µM*	.
O=C(NC(=S)Nc1nc2ccc(F)cc2s1)c1ccco1	4.1µM*	.	2.9µM*	2%
CC(C)C[C@H](NC(=O)c1[nH]cnc1C(=O)N[C@H](C)c1ccccc1)C(=O)OCc1ccccc1	?	2%	16µM*	9%
Cc1ccc2nc(N/N=C/c3ccco3)cc(C)c2c1	8.2µM*	-10%	10µM*	10%
SMILES	TDP1 cell CPT	ClpP mod	TDP1 cell noCPT	TDP1 block
CCOc1ccccc1CN1CCNC(=O)C1CC(=O)NC1CCCCCCC1 (stereo unspecified)	29µM*	2%	?	.
Cc1ccc(Nc2c(-c3ccc(N4CCOCC4)cc3)nc3ncccn23)c(C)c1	?	-1%	16µM*	10%
c1coc(C2=Nc3cccc4cccc(c34)N2)c1	15µM*	.	23µM*	-5%
COc1cc(C(=O)O/N=C2\C=CC(=O)C=C2C)cc(OC)c1OC	12µM*	3%	?	0%
CCC1CCCCN1C(=O)COC(=O)c1cc(=O)[nH]c2ccccc12 (stereo unspecified)	-3%	-2%	-11%	-2%
COc1cc(Cl)c(C)cc1NC(=O)CCn1c(=O)c2cccn2c2cccnc21	?	6%	?	-10%
CCOc1ccc(CNC(=O)c2ccc3nc(C(C)C)oc3c2)cc1	-4%	-3%	-15%	2%
O=C(Nc1cccc(C(=O)N2CCOCC2)c1)C1CCCC1	-4%	0%	-9%	.
CC(=O)/C(C#N)=C1\NC(=O)C(Cc2ccccc2)S1 (stereo unspecified)	?	2%	?	9%
COc1ccc(N2C(=O)CSC23C(=O)N(CC(N)=O)c2ccccc23)cc1 (stereo unspecified)	18%	-1%	-6%	4%
CCCOc1ccccc1-c1nc2n[nH]nc2c(=O)[nH]1	-25%	-1%	?	-11%[56.1 µM]
COc1ccc(/C=N/NC(=O)c2c(Br)cnn2C)c2ccccc12	-18%	?	-20%	5%
O=C(Nc1cccc2ccccc12)N1CC=C(c2ccccc2)CC1	?	?	?	5%
C/C(=C\CO)CCO	.	.	.	8%
CCc1ccc(C2C(C(=O)Nc3ccc(Cl)cc3)=C(C)Nc3ncnn32)cc1 (stereo unspecified)	?	-3%	-18%	1%
Cc1ccc(NS(=O)(=O)c2cc3c(cc2-c2ccsc2)NC(=O)CO3)cc1C	.	.	.	0%
CC(C)(C)OC(=O)NCCCC1=CC2=CC(=O)C(C)(OC(=O)c3cnc4ccccc4n3)C(=O)C2=CO1 (stereo unspecified)	.	.	.	4%
CCc1nc2c(OCc3ccc4c(c3)OCO4)cccn2c1N(C=O)Cc1ccccc1	?	-2%	?	.
CC1CCN(Cc2cc(=O)oc3ccc(C(C)C)cc23)CC1	26µM*	1%	?	.
Cc1ccc(C)c(NC(=O)Cn2c(=O)oc3cc(S(=O)(=O)NCc4ccccc4)ccc32)c1	13µM*	1%	8.2µM*	4%
COC(=O)c1ccc(CN2CCC3(CCC(CNC(=O)c4ccccc4)O3)CC2)cc1 (stereo unspecified)	-1%[9.04 µM]	.	-25%	.
O=C(O)c1ccc(-c2ccc(/C=C3\NC(=O)N(Cc4ccc(Cl)cc4)C3=O)o2)cc1	?	-8%	-23%	13µM*
N#Cc1c(NC(=O)c2cnccn2)sc2c1CCCC2	9.2µM*	2%	12µM*	.
